Assay results published in PubChem BioAssay (Tox21).
Inconclusive results are not listed. Entries that show only a call come without a potency. More than one record can exist for a structure, and the calls need not agree. Calls of active or inactive are those of the source. Unless noted, the call rests on the fitted dose curve; in most records, active means well fitted curve in the direction sought with a large enough effect in the repeat runs; inconclusive means weak or mixed curves; inactive means no such curve, though single readings can be large; an effect the other way counts as inactive or inconclusive. Residues, ends and D or L forms follow the SMILES beside them.

Legend:
[1] = qHTS assay to test for compound auto fluorescence at 535 nm (green) in HEK293 cells (AID 720680)
[2] = qHTS assay to test for compound auto fluorescence at 460 nm (blue) in HEK293 cell free culture (AID 720681)
In short: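 Compounds were added to cell-free DMEM with 10% FBS and fluorescence read directly. The blue channel used 405 nm excitation and 460 nm emission, with triamterene as the reference fluorophore.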

[3] = qHTS assay to test for compound auto fluorescence at 535 nm (green) in HEK293 cell free culture (AID 720682)
In short: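 Each library compound, or DMSO control, is added by pintool to medium alone, comprising DMEM and 10% FBS. Emission at 535 nm following 485 nm excitation is quantified against fluorescein.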

[4] = qHTS assay to test for compound auto fluorescence at 590 nm (red) in HEK293 cell free culture (AID 720683)
In short: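 Cell-free wells of DMEM with 10% FBS received compound, and intrinsic fluorescence was read at excitation/emission 540/590 nm. Values expressed as equivalence to Rose Bengal sodium.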

[5] = qHTS assay to test for compound auto fluorescence at 590 nm (red) in HepG2 cell free culture (AID 720684)
In short: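 Rose Bengal sodium served as the reference for red signal. Test compounds were dispensed into serum-containing MEM (10% FBS) without cells, and plates were read at 540/590 nm.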

[6] = qHTS assay to test for compound auto fluorescence at 535 nm (green) in HepG2 cell free culture (AID 720686)
[7] = qHTS assay to test for compound auto fluorescence at 460 nm (blue) in HepG2 cells (AID 720687)
In short: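 HepG2 cells in MEM with 10% FBS, attached overnight at 37 C, were exposed to compound or DMSO for 1 hr at 37 C, 5% CO2. Blue fluorescence was read at 405/460 nm, with triamterene as reference fluorophore.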

[8] = target: Glucocorticoid receptor (Homo sapiens) (UniProt P04150); experiment: qHTS assay to identify small molecule agonists of the glucocorticoid receptor (GR) signaling pathway (AID 720691; active means well fitted activation curve with a large enough effect in the signal ratio in the repeat runs, not every such curve was filed as active; the % refers to the signal ratio); details: GR-bla HeLa, beta-lactamase reporter ratio, 18 h; activation: at 62.4 µM (top of the series)
In short: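 Steps: seed GR-bla HeLa cells, incubate 4 h at 37 C/5% CO2; pin-transfer DMSO-dissolved compounds; incubate 18 h at 37 C; add LiveBLAzer B/G FRET substrate; after 2 h at room temperature, measure fluorescence.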

[9] = qHTS assay to identify small molecule antagonists of the glucocorticoid receptor (GR) signaling pathway - cell viability counter screen (AID 720693); further: nearly all actives have a fitted effect of over 55% in size; further: potency means the concentration at half of the fitted maximal effect
[10] = qHTS assay for identifying genotoxic compounds that show differential cytotoxicity against isogenic chicken DT40 cell lines with known DNA damage response pathways - wild type cell line (AID 743012); further: nearly all actives have a fitted effect of over 60% in size; further: potency means the concentration at half of the fitted maximal effect
In short: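 Cytotoxicity in repair-proficient parental chicken DT40 cells serves as the comparator for Rad54/Ku70- and Rev3-deficient lines. Cells were exposed to compounds for 40 h at 37 C/5% CO2, and ATP-based luminescence (CellTiter-Glo) measured viability.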

[11] = qHTS assay for identifying genotoxic compounds that show differential cytotoxicity against isogenic chicken DT40 cell lines with known DNA damage response pathways - Rev3 mutant cell line (AID 743014); further: nearly all actives have a fitted effect of over 55% in size; further: potency means the concentration at half of the fitted maximal effect
[12] = qHTS assay for identifying genotoxic compounds that show differential cytotoxicity against isogenic chicken DT40 cell lines with known DNA damage response pathways - Rad54/Ku70 mutant cell line (AID 743015); further: nearly all actives have a fitted effect of over 60% in size; further: potency means the concentration at half of the fitted maximal effect
[13] = qHTS assay to identify small molecule antagonists of the androgen receptor (AR) signaling pathway - cell viability counter screen (AID 743033; further: nearly all actives have a fitted effect of over 45% in size)
[14] = target: Androgen receptor (Homo sapiens) (UniProt P10275); experiment: qHTS assay to identify small molecule antagonists of the androgen receptor (AR) signaling pathway (AID 743035; active means well fitted inhibition curve with a large enough effect in the signal ratio in the repeat runs, not every such curve was filed as active; the % refers to the signal ratio)
In short: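 Steps: seed AR-UAS-bla GripTite HEK293 cells, incubate 4 h at 37C; pin in test compound, then add agonist R1881; incubate 16 h at 37C; add LiveBLAzer B/G FRET substrate, 2 h at room temperature; read fluorescence.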

[15] = target: Androgen receptor (Homo sapiens) (UniProt P10275); experiment: qHTS assay to identify small molecule agonists of the androgen receptor (AR) signaling pathway (AID 743036; active means well fitted activation curve with a large enough effect in the signal ratio in the repeat runs, with a control signal flat, not every such curve was filed as active; the % refers to the signal ratio)
In short: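 Following a 4 h settling period, AR-UAS-bla HEK293 cells were dosed with compounds for 16 h at 37C. A 2 h room-temperature incubation with LiveBLAzer B/G FRET substrate preceded the fluorescence measurement.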

[16] = target: Androgen receptor (Homo sapiens) (UniProt P10275); experiment: qHTS assay to identify small molecule agonists of the androgen receptor (AR) signaling pathway using the MDA cell line (AID 743040; further: nearly all actives have a fitted effect of over 20% in size)
In short: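 Luciferase read-out, ONE-Glo, 30 min RT. Cells: MDA-kb2 AR-luc, MMTV promoter with AR and GR response elements. Compound exposure 16 h, 37C, 0% CO2, after 5 h pre-incubation. qHTS agonist mode.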

[17] = qHTS assay to identify small molecule antagonists of the androgen receptor (AR) signaling pathway using the MDA cell line - cell viability counter screen (AID 743041; further: nearly all actives have a fitted effect of over 45% in size; further: potency means the concentration at half of the fitted maximal effect)
In short: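 Cytotoxicity counter screen: MDA-kb2 AR-luc cells, compound + R1881, 16 h, 37C, 0% CO2; CellTiter-Fluor added at 15.5 h, fluorescence read after 30 min.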

[18] = target: Androgen receptor (Homo sapiens) (UniProt P10275); experiment: qHTS assay to identify small molecule antagonists of the androgen receptor (AR) signaling pathway using the MDA cell line (AID 743042; further: nearly all actives have a fitted effect of over 55% in size; further: potency means the concentration at half of the fitted maximal effect)
In short: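 MDA-kb2 breast carcinoma cells carrying MMTV-luciferase (AR/GR responsive) were co-treated with compounds and the agonist R1881 for 16 h at 37C. Inhibition read as ONE-Glo luminescence; CellTiter-Fluor fluorescence measured in parallel for cytotoxicity.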

[19] = target: Glucocorticoid receptor (Homo sapiens) (UniProt P04150); experiment: qHTS assay to identify small molecule antagonists of the glucocorticoid receptor (GR) signaling pathway (AID 720692; active means well fitted inhibition curve with a large enough effect in the signal ratio in the repeat runs, not every such curve was filed as active; the % refers to the signal ratio)
In short: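 Antagonism was scored as loss of dexamethasone-driven (5 nM final) reporter signal in HeLa cells bearing a glucocorticoid response element–beta-lactamase construct, after 18 h compound exposure at 37 C and 2 h FRET substrate loading.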

[20] = qHTS assay to test for compound auto fluorescence at 460 nm (blue) in HepG2 cell free culture (AID 720685)
In short: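 Cell-free plates of MEM plus 10% FBS received 23 nL compound or DMSO vehicle; blue-channel (405/460 nm) intensity scored against triamterene as reference fluorophore.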

Glucocorticoid receptor (Homo sapiens), sequence (P04150 whole entry, looked up): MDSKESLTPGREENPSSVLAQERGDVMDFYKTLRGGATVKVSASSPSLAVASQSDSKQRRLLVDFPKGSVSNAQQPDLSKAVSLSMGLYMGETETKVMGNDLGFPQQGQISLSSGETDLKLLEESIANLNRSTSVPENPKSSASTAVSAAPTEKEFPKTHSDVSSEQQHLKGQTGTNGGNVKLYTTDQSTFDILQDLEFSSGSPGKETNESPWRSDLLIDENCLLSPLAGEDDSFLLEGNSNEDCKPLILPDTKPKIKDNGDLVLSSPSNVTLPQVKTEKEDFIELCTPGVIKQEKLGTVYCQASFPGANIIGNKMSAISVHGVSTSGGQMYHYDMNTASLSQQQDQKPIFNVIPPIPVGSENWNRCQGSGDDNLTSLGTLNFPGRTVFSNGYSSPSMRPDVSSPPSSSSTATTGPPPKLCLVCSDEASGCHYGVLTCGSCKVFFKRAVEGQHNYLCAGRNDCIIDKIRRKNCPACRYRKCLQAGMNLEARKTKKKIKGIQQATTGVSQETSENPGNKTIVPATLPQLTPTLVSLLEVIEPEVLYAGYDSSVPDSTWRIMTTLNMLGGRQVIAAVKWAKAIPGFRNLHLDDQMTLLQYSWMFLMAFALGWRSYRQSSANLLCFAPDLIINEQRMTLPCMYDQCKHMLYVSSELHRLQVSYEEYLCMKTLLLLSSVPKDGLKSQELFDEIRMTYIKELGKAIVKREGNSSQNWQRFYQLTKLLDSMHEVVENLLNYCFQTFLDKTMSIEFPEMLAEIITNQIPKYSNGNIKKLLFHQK
Androgen receptor (Homo sapiens), sequence (P10275 whole entry, looked up): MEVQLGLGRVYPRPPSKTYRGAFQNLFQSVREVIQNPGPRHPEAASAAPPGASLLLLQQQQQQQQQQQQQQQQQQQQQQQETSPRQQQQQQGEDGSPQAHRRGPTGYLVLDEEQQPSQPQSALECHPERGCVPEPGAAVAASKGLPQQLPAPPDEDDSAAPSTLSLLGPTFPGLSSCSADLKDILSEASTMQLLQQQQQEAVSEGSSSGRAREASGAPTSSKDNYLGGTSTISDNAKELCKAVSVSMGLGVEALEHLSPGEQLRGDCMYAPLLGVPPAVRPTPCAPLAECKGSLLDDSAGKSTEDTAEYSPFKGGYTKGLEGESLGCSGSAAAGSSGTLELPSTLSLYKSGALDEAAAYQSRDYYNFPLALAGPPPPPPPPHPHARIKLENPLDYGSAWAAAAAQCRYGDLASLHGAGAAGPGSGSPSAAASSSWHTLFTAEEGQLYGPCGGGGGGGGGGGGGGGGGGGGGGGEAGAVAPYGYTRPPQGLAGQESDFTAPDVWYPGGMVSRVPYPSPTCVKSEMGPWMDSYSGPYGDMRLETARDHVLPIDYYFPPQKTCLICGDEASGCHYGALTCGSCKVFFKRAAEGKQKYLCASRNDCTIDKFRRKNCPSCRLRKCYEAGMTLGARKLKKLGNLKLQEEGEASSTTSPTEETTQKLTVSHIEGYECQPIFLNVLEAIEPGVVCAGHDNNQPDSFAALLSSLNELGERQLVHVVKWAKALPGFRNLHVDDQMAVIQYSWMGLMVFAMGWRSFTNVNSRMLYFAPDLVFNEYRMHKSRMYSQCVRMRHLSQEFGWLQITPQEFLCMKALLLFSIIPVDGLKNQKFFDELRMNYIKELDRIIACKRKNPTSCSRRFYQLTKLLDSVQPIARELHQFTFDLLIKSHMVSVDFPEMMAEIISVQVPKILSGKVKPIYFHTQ

Row | SMILES | outcome [1] | Potency [2] | outcome [3] | outcome [4] | outcome [5] | Potency [6] | Potency [7] | Potency [8] | Potency [9] | Potency [10] | Potency [11] | Potency [12] | Potency [13] | Potency [14] | Potency [15] | Potency [16] | Potency [17] | Potency [18] | Potency [19] | Potency [20]
1 | C[C@@H]1C(=O)NC2=Nc3cccc(Cl)c3CN21 | inactive | inactive | inactive | inactive | inactive | inactive | inactive | inactive | inactive | inactive | inactive | inactive | inactive | inactive | inactive | inactive | inactive | inactive | – | –
2 | NC(N)=NCCCCN=C(N)N | inactive | inactive | inactive | inactive | inactive | inactive | inactive | inactive | inactive | inactive | inactive | inactive | inactive | – | – | – | inactive | – | inactive | –
3 | CCCCCCCCCCCC[n+]1ccc2ccccc2c1 | inactive | inactive | inactive | inactive | inactive | inactive | inactive | – | 9.52 µM (active) | 0.168 µM (active) | 0.298 µM (active) | 0.266 µM (active) | – | – | – | – | 5.96 µM (active) | – | – | –
4 | C[C@H](O)CN(C)C | inactive | inactive | inactive | inactive | inactive | inactive | inactive | – | inactive | inactive | inactive | inactive | inactive | – | – | – | inactive | – | – | –
5 | OCCCNc1ccccc1 | inactive | inactive | inactive | inactive | inactive | inactive | inactive | inactive | inactive | – | – | inactive | inactive | – | – | – | inactive | – | inactive | –
6 | CC(C)C[C@H](NC(=O)[C@@H](COC(C)(C)C)NC(=O)[C@H](Cc1ccc(O)cc1)NC(=O)[C@H](CO)NC(=O)[C@H](Cc1c[nH]c2ccccc12)NC(=O)[C@H](Cc1cnc[nH]1)NC(=O)[C@@H]1CCC(=O)N1)C(=O)N[C@@H](CCCN=C(N)N)C(=O)N1CCC[C@H]1C(=O)NNC(N)=O | inactive | inactive | inactive | inactive | inactive | – | inactive | inactive | inactive | inactive | inactive | inactive | inactive | – | – | – | inactive | – | inactive | inactive
7 | CC(C)[C@H](NC(=O)[C@H](CC(=O)O)NC(=O)[C@H](CCCCN)NC(=O)[C@@H](N)CCCN=C(N)N)C(=O)N[C@@H](Cc1ccc(O)cc1)C(=O)O (H-RKDVY-OH) | inactive | inactive | inactive | inactive | inactive | inactive | inactive | inactive | inactive | – | – | inactive | inactive | – | – | – | inactive | – | inactive | –
8 | COc1cccc2c1[C@@H]1CN(CCCCn3c(=O)[nH]c4c(sc5ncc(-c6ccccc6)nc54)c3=O)C[C@@H]1CO2 | inactive | inactive | inactive | inactive | inactive | – | inactive | – | inactive | 13.3 µM (active) | 18.8 µM (active) | 11.9 µM (active) | – | – | – | – | – | 29.8 µM (active) | – | inactive
9 | CCCCCCCCCCCCCCCCC(C(=O)O)C(O)(CC(=O)O)C(=O)O (centres undefined) | inactive | inactive | inactive | inactive | inactive | inactive | inactive | – | – | inactive | inactive | inactive | inactive | – | – | – | inactive | inactive | – | –
10 | CC(C)(O/N=C(\C(=O)N[C@@H]1C(=O)N2C(C(=O)[O-])=C(C[n+]3ccccc3)CS[C@H]12)c1csc(N)n1)C(=O)O | inactive | inactive | inactive | inactive | inactive | inactive | inactive | inactive | – | inactive | inactive | inactive | inactive | – | – | – | inactive | – | – | –
11 | N[C@H](CO)C(=O)O | inactive | inactive | inactive | inactive | inactive | inactive | inactive | inactive | inactive | inactive | – | inactive | inactive | – | – | – | inactive | – | – | –
12 | CC[C@H]1OC(=O)[C@H](C)C(=O)[C@H](C)[C@@H](O[C@@H]2O[C@H](C)C[C@H](N(C)C)[C@H]2O)[C@](C)(OC)C[C@@H](C)C(=O)[C@H](C)[C@H]2N(CCCCn3cnc(-c4cccnc4)c3)C(=O)O[C@]12C | inactive | inactive | inactive | inactive | inactive | – | – | inactive | inactive | 4.22 µM (active) | 5.96 µM (active) and inactive | 6.68 µM (active) | inactive | – | – | – | – | – | inactive | inactive
13 | C/C(=C\C(=O)OCCCCCCCCC(=O)O)C[C@@H]1OC[C@H](C[C@@H]2O[C@H]2[C@@H](C)[C@H](C)O)[C@@H](O)[C@H]1O | inactive | inactive | inactive | inactive | inactive | inactive | inactive | inactive | inactive | 1.5 µM (active) | 1.5 µM (active) | 2.37 µM (active) | inactive | – | – | – | inactive | – | inactive | –
14 | CCC(=O)OC(OP(=O)(CCCCc1ccccc1)CC(=O)N1C[C@H](C2CCCCC2)C[C@H]1C(=O)O)C(C)C (some centres undefined) | inactive | inactive | inactive | inactive | inactive | inactive | inactive | inactive | inactive | inactive | – | inactive | inactive | – | – | – | inactive | – | – | –
15 | CCCCCCCCCCCCCC(=O)OCC(COP(=O)([O-])OCC[N+](C)(C)C)OC(=O)CCCCCCCCCCCCC (centres undefined) | inactive | inactive | inactive | inactive | inactive | inactive | inactive | inactive | inactive | inactive | inactive | inactive | inactive | – | – | – | inactive | – | inactive | –
16 | CS(=O)(=O)c1ccc([C@@H](O)[C@@H](COC(=O)CN)NC(=O)C(Cl)Cl)cc1 | inactive | inactive | inactive | inactive | inactive | – | inactive | – | inactive | 5.96 µM (active) | 6.68 µM (active) | 7.5 µM (active) | inactive | – | – | – | inactive | – | – | inactive
